Screens from PubChem.
ERa coact pot – enhancers of ERα–SRC-1 coactivator binding, primary screen, biochemical, TR-FRET, ERα LBD, low estradiol; Estrogen receptor (Homo sapiens), P03372; TR-FRET ERalpha-LBD/SRC-Cy5 coactivator binding, 2 h; 100 = basal binding, no effect; coactivator binding (% of control), % at 25.6 µM; 86,000 compounds, 1.3% hits; in the data active means activity above about 200%;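 further: binding measured in presence of low estradiol as agonist stimulus; 0% = peptide alone without receptor and 100% = receptor with peptide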
ERb SRC1 inh – inhibitors of ERβ-SRC1 coactivator interaction, primary screen, biochemical, TR-FRET, ERβ LBD, SRC-1 peptide | TR-FRET ER-beta LBD / SRC1-Cy5 peptide binding; receptor agonist-loaded with 1 µM estradiol | inhibition, % at 25.6 µM | Estrogen receptor beta (Homo sapiens), Q92731 | AID 633, 2007 | 86,000 compounds, 1.3% hits;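 active means compounds whose percent inhibition of the receptor-coactivator binding signal exceeds about 50% in the single-dose screen, limit read from the data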;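 further: 0% = receptor plus peptide wells without compound and 100% = peptide-only wells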
Target sequence (Q92731 whole entry, looked up, the tested form may be a part): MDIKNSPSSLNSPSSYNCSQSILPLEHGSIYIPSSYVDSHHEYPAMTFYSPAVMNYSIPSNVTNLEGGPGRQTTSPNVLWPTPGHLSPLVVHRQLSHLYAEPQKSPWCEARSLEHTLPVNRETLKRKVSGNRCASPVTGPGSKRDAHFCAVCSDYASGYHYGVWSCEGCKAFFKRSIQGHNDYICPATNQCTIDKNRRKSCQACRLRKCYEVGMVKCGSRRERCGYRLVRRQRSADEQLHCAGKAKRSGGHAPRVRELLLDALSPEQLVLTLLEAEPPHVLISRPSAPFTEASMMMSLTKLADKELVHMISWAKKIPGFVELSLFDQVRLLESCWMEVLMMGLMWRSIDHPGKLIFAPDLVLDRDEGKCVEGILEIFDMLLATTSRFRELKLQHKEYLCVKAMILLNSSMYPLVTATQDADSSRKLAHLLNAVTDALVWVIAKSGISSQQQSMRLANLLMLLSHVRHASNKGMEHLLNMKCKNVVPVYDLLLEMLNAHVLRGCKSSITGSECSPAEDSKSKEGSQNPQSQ
ERa SRC1 inh – ERα–SRC-1 coactivator interaction inhibitors, primary screen, biochemical, TR-FRET, ERα LBD, estradiol-bound; TR-FRET ER-alpha LBD / SRC-1 peptide; inhibition, % at 25.6 µM; 86,000 compounds, 1.7% hits; AID 629, 2007; in the data active means inhibition above about 50%;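 further: 0% = receptor plus peptide control and 100% = peptide only without receptor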
FAK blocker – FAK kinase inhibitors, primary screen, biochemical | AID 727, 2007 | Focal adhesion kinase 1 (Homo sapiens), Q05397 | 97,000 compounds, 0.84% hits | inhibition, %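 (tested at 7 µM)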 | biochemical FAK kinase activity assay; in the data active means inhibition above about 19%;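 further: 0% = DMSO and 100% = reference compound high control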
* hit, by the source's call; x = no result shown; [ ] = remark or other dose. Only some compounds are listed: those with a hit (about 3.2% of all), similar ones and a draw of the others.

SMILES	ERa coact pot	ERb SRC1 inh	ERa SRC1 inh	FAK blocker
Cc1cc(NC(=O)CN2CCN(Cc3ccccc3)CC2)nc2c1c(=O)oc1ccccc12	104	24	13	x
COc1cccc(C(=O)Nc2ccc3nc(N4CCN(c5ncccn5)CC4)cc(C)c3c2)c1OC	x	x	x	15
Cc1c(NC(=O)CSc2nnc3sc4ccccc4n23)c(=O)n(-c2ccccc2)n1C	112	4	-7	-4
CSc1nc(C)cc(-n2ccc(=O)[nH]c2=O)n1	111	-1	-2	x
N=c1c(-c2nc3ccccc3[nH]2)cc(C(=O)c2cccs2)nn1-c1ccc(Cl)cc1	29	52*	90*[fluorescence artefact?]	10
COc1ccc(CCNC(=O)COC(=O)c2ccco2)cc1OC	113	78*[fluorescence artefact?]	-7	-7
Cc1ccc(C(=O)Oc2ccc(C(=O)COC(=O)C3CC(=O)N(Cc4ccco4)C3)cc2)cc1 (configuration not stated)	274*[fluorescence artefact?]	7	24	7
Cc1cc(Cl)ccc1Oc1nc(-c2ccc(F)cc2)ccc1C#N	x	x	x	1
CCOC(=O)CN1CC23C=CC(O2)C(C(=O)Nc2cc(OC)ccc2OC)C3C1=O (configuration not stated)	41	69*	72*[fluorescence artefact?]	x
CC1=NN(c2cccc(C(=O)O)c2)C(=O)/C1=C\C=C\c1ccco1	15	89*[fluorescence artefact?]	83*[fluorescence artefact?]	10
C/C(=N\OC(=O)c1cccc(C)c1)c1sc(-c2ccccc2)nc1C	x	x	x	-3
CCc1ccccc1N1CSC2=C(C#N)C(c3cc(OC)c(OC)cc3OC)CC(=O)N2C1 (configuration not stated)	225*[fluorescence artefact?]	0	-6	16
COc1ccc(-c2cc(C(=O)NCc3ccc(Cl)cc3)no2)cc1OC	x	x	x	5
CCCNS(=O)(=O)c1ccc(Oc2ncc(C(F)(F)F)cc2Cl)cc1	x	x	x	-4
COc1ccc(NC(=O)C2CCN(c3cc(-c4ccccc4)nc4ncnn34)CC2)cc1OC	104	-4	17	2
Cc1ccc(-n2nnnc2SCC(=O)Nc2ccc3c(c2)COC3=O)cc1C	150	48	73*	1
O=C1CC(NCc2ccc3c(c2)OCO3)C(=O)N1Cc1ccc2c(c1)OCO2 (configuration not stated)	106	3	1	2
COc1ccc(CS(=O)(=O)/C(Cl)=C(/Cl)C(=O)Nc2ccc(OC)nc2)cc1	96	0	8	-1
O=C(Nc1cccc(Cl)c1Cl)c1ccncc1	99	-4	54*[fluorescence artefact?]	-2
c1ccc(-c2cc(-c3nn4c(-c5ccco5)nnc4s3)c3ccccc3n2)cc1	180	54*[fluorescence artefact?]	70*[fluorescence artefact?]	6
CCOc1cccc(NC(=O)C2CCCN(S(=O)(=O)c3ccc(-n4cnnn4)cc3)C2)c1 (configuration not stated)	237*[fluorescence artefact?]	-1	-8	-3
COC(=O)c1ccccc1NC(=O)c1cccc(NC(=O)CSCc2ccccc2)c1C	x	x	x	-3
CC(C)c1ccc(C(=O)CC2(O)C(=O)N(CN3CCOCC3)c3ccccc32)cc1 (configuration not stated)	117	-3	-3	9
Cc1ccc(-c2nn3c(C)nnc3s2)cc1NC(=O)COc1ccc(Cl)cc1	325*	9	7	-8
N#Cc1c(NC(=O)c2ccncc2)sc2c1CCC2	10	91*[fluorescence artefact?]	91*[fluorescence artefact?]	2
SMILES	ERa coact pot	ERb SRC1 inh	ERa SRC1 inh	FAK blocker
CCOc1ccccc1C(=O)Nc1ccc2nc(N3CCN(c4ncccn4)CC3)cc(C)c2c1	303*[fluorescence artefact?]	35	73*	11
O=C(Cn1c(=O)sc2ccccc21)Nc1ccccc1C(=O)O	100	3	6	4
COc1ccc2[nH]c3c(c2c1)CCn1c-3nc2ccccc2c1=O	35	40	80*	x
O=S(=O)(NCCc1csc(-c2cccnc2)n1)c1cccs1	x	x	x	4
CN1CCc2c(sc(/N=C/c3ccco3)c2C(N)=O)C1	104	0	-9	1
NC(=O)C1CCN(c2nc(-c3ccccc3)nc3c2oc2ccccc23)CC1	344*[fluorescence artefact?]	37	22	-3
O=C(CCc1ccccc1)Nc1ccc(N2CCOCC2)cc1	111	59*	4	x
Cn1c(=O)c2c(nc(Oc3ccc4c(c3)OCO4)n2Cc2ccc(Br)cc2)n(C)c1=O	103	52*	2	x
O=S(=O)(C=C(c1ccccc1)c1ccccc1)c1ccccc1	x	x	x	-1
COc1ccccc1OCC(=O)c1[nH]c(C)c(C(C)=O)c1C	42	74*[fluorescence artefact?]	69*[fluorescence artefact?]	11
O=C(COC(=O)c1cn(-c2ccccc2)nc1-c1cccs1)NC1CC1	202*	10	7	-1
Cc1ccc(NC(=O)c2sc3nc4c(c(-c5ccco5)c3c2N)CCC4)cc1	72	43	59*	1
COc1nc(C)nc2c1ccc1ccccc12	102	-3	-6	2
CC(=O)Nc1ccc2c(c1)C(=O)c1ccccc1C2=O	x	x	x	11
CCn1nc(C)c(NC(=O)/C=C/c2ccc(OC)c(COc3ccc(Cl)cc3Br)c2)c1C	311*[fluorescence artefact?]	52*[fluorescence artefact?]	95*[fluorescence artefact?]	16
Cc1cc(C)c2cc(C#N)c(N3CCCN(S(=O)(=O)c4ccccc4)CC3)nc2c1	262*[fluorescence artefact?]	27	24	-2
Cc1oc(-c2ccccc2F)nc1CS(=O)(=O)CC(=O)NCCCc1ccccc1	110	11	0	x
CCn1c(=O)c(C(=O)Nn2c(C)nc3ccccc3c2=O)c(O)c2ccccc21	115	4	5	x
COc1cccc(-n2nnnc2SCC(=O)Nc2ccc(C(C)=O)cc2)c1	332*	30	33	-2
CN1CCN(C(=O)CN(Cc2ccccc2)S(C)(=O)=O)CC1	113	3	6	1
O=C(CSc1nnnn1-c1ccc2c(c1)OCCO2)c1cccc2c1OCCO2	375*[fluorescence artefact?]	-27	-16	-25
Cc1cc(C)n(-c2ccc(C(=O)OCC(=O)Nc3ccc(S(=O)(=O)N4CCCCC4)cc3)cc2)n1	109	-7	-8	-3
COc1ccc(NS(=O)(=O)c2ccc(NS(=O)(=O)c3ccc(C)cc3)cc2)nn1	91	-6	-43	x
N/C(Cc1ccc([N+](=O)[O-])cc1)=N\OC(=O)c1ccc2ccccc2c1	119	20	50*	1
CCOC(=O)c1c(OCC)[nH]c2c1cc(O)c1ccccc12	68	99*[fluorescence artefact?]	97*[fluorescence artefact?]	5
SMILES	ERa coact pot	ERb SRC1 inh	ERa SRC1 inh	FAK blocker
O=C(Oc1cccc([N+](=O)[O-])c1)c1cc(-c2ccccc2)nc2ccccc12	x	x	x	-3
COc1ccc(Cn2c(=O)[nH]c3cc(C(=O)NCc4ccc5c(c4)OCO5)ccc3c2=O)cc1	131	23	51*	0
Cc1nc2sccn2c1-c1nc(C2CC2)c(C(=O)c2ccc3c(c2)NC(=O)CO3)s1	67	53*[fluorescence artefact?]	61*	x
Cc1nc2c(c(=O)n1CC1CCCO1)c1nc3ccccc3nc1n2CCC(C)C (configuration not stated)	88	23	76*	x
Cc1ccc(-c2csc3ncn(CC(=O)N4CCOCC4)c(=O)c23)cc1C	68	78*[fluorescence artefact?]	16	3
CCN(CC)S(=O)(=O)c1ccc(N=Nc2c(C)[nH]n(C(N)=S)c2=O)cc1	93	-5	-8	-3
O=C(CSc1nnc2scc(-c3ccccc3)n12)c1ccc2c(c1)OCCO2	437*[fluorescence artefact?]	3	-26	2
CCN1CCN(CC(=O)Nc2cccc(C)c2)C(=O)C1=O	133	-12	-7	-2
